The supplement of paper PMC12532568
Counter-ions that a name gives are not always drawn.

The molecules below were run on Danio rerio larvae Tg(actc1b:ZsGreen-LC3), 3 dpf (assay: LC3 puncta relative area vs vehicle, without NH4Cl (log2 fold change); higher = more autophagosomes). Conditions: 10 µM; treatment time 16 h; NH4Cl: none.
Protocol: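 Transgenic Tg(actc1b:ZsGreen-map1lc3) zebrafish larvae (2 dpf) were treated for 16 h with Tocris library compounds at 10 µM (n = 12 larvae per compound). Skeletal-muscle LC3 puncta area relative to body area was measured by high-content confocal imaging before and after 4 h of 100 mM NH4Cl (autophagic flux), normalised to vehicle (DMSO), and reported as log2 fold change.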

Row | SMILES | LC3 puncta (log2)
1 | COC(=O)[C@@H](N)CCCNC(=N)N[N+](=O)[O-] [L-NAME hydrochloride] | -0.0167
2 | COc1ccc(CNC(=O)/C=C/c2ccc3[nH]cc(CCN(C)C)c3c2)cc1 | -0.124
3 | O=c1[nH]oc2c1CCNC2 [THIP hydrochloride] | 0.233
4 | O=C(Cc1ccc(Cl)c(Cl)c1)N1CCCCC1CN1CCCC1 (stereo not given) | 0.372
5 | c1ccc(CCCCN2CCC(c3ccccc3)CC2)cc1 [4-PPBP maleate] | 0.0152
6 | O=C1NCN(c2ccccc2)C12CCN(CC1COc3ccccc3O1)CC2 (stereo not given) [Spiroxatrine] | 0.423
7 | C[C@H](N)Cc1cnc[nH]1 | 0.17
8 | CCCCCCC[n+]1ccc(-c2cc[n+](CCCCCCC)cc2)cc1 [DHBP dibromide] | 0.00945
9 | NCCc1c[nH]c2ccc(C(N)=O)cc12 [5-Carboxamidotryptamine maleate] | 0.0843
10 | CN(C(=O)Cc1ccc(Cl)c(Cl)c1)[C@H](CN1CCCC1)c1ccccc1 [ICI 199,441 hydrochloride] | 0.0954
11 | CCCN[C@@H]1CCc2c(OC)cccc2[C@@H]1C [(+)-AJ 76 hydrochloride] | 0.121
12 | c1ccc(CCCN2CCN(CCOC(c3ccccc3)c3ccccc3)CC2)cc1 | 0.0674
13 | C(=C\c1ccccc1)/CN1CCN(CCOC(c2ccccc2)c2ccccc2)CC1 | 0.421
14 | CC(C)C[C@H]1C(=O)N2CCC[C@H]2[C@]2(O)O[C@](NC(=O)[C@@H]3C=C4c5cccc6[nH]c(Br)c(c56)C[C@H]4N(C)C3)(C(C)C)C(=O)N12 [Bromocriptine mesylate] | 0.17
15 | CN(C(=O)Cc1ccccc1)C(CN1CCCC1)c1ccccc1 (stereo not given) [N-MPPP Hydrochloride] | 0.385
16 | Cc1nc(N)sc1CCN [Amthamine dihydrobromide] | 0.0368
17 | CN1[C@@H]2CC[C@H]1C[C@@H](OC(=O)c1cc(Cl)cc(Cl)c1)C2 | 0.263
18 | S=C=Nc1cccc(C2(N3CCCCC3)CCCCC2)c1 [Metaphit] | 0.663
19 | CS(=O)(=O)Nc1ccc(Cc2noc(-c3ccc4[nH]cc(CCN)c4c3)n2)cc1 | 0.431
20 | Clc1cccc(SC2CCNCC2)n1 [Anpirtoline hydrochloride] | 0.143

Row | SMILES | LC3 puncta (log2)
21 | Cc1ccc(C[N+](C)(C)C)o1 [5-Methylfurmethiodide] | -0.0134
22 | CC(C(=O)OC1CC2CCC(C1)N2C)c1ccc(Br)cc1 (stereo not given) [PG-9 maleate] | 0.116
23 | OC1CCCCC1N1CCC(c2ccccc2)CC1 (stereo not given) [(?)-Vesamicol hydrochloride] | 0.548
24 | CCCN(C/C=C/I)C1CCc2ccc(O)cc2C1 (stereo not given) [7-Hydroxy-PIPAT maleate] | -0.263
25 | CCCN(CCC)C1CCc2cccc(O)c2C1 (stereo not given) [8-Hydroxy-DPAT hydrobromide] | 0.14
26 | CC(N)Cc1cnc[nH]1 (stereo not given) | 0.372
27 | S=C(NC1CCCCC1)N1CCC(c2cnc[nH]2)CC1 [Thioperamide] | 0.0474
28 | CCC(Oc1ccc(Cl)cc1)C(=O)OC1C[C@H]2CC[C@@H](C1)N2C (stereo not given in full) [SM-21 maleate] | 0.226
29 | C=CCN1CC[C@]23c4c5ccc(O)c4O[C@H]2C(=O)CC[C@@]3(O)[C@H]1C5 [Naloxone hydrochloride] | 0.085
30 | CCCN(CCC)[C@@H]1CCc2c(OC)cccc2[C@@H]1C [(+)-UH 232 maleate] | 0.36
31 | CC[N+](CC)(CCCNC1=CC(=O)C(NCCC[N+](CC)(CC)Cc2ccccc2)=CC1=O)Cc1ccccc1 [Benzoquinonium dibromide] | -0.144
32 | CC(C)[C@@]1(NC(=O)[C@@H]2C[C@@H]3c4cccc5[nH]cc(c45)C[C@H]3N(C)C2)O[C@@]2(O)[C@@H]3CCCN3C(=O)[C@H](Cc3ccccc3)N2C1=O [Dihydroergocristine mesylate] | -0.412
33 | CCCN(CCC)C1CCc2ccc(O)cc2C1 (stereo not given) [7-Hydroxy-DPAT hydrobromide] | -0.0217
34 | CC(=O)N1CC[N+](C)(C)CC1 [4-Acetyl-1,1-dimethylpiperazinium iodide] | -0.21
35 | Cc1onc(O)c1C[C@H](N)C(=O)O | 0.235
36 | O=C(O)/C=C/CO [trans-4-Hydroxycrotonic acid] | -0.0373
37 | N[C@@H](Cn1oc(=O)[nH]c1=O)C(=O)O [L-Quisqualic acid] | 0.387
38 | N=C(N)NN [Aminoguanidine hydrochloride] | 0.471
39 | c1ccc2c(c1)OCC(C1=NCCN1)O2 (stereo not given) [Idazoxan hydrochloride] | 0.411
40 | CC(CN)CC(=O)O (stereo not given) [3-Methyl-GABA] | 0.26
